The text below walks through data of PubChem BioAssay (EPA / NIEHS).

Records with an inconclusive call do not appear. Calls of active or inactive are those of the source. Rule for the calls: active = hit-call score of the fitted dose curve at least 0.9, where 1 is the maximum; inconclusive = response in the unintended direction; inactive = score below 0.9.

Chain of human RAR-related Orphan Receptor gamma (RORg), RORC (gene 6097) (P51449 whole entry, looked up): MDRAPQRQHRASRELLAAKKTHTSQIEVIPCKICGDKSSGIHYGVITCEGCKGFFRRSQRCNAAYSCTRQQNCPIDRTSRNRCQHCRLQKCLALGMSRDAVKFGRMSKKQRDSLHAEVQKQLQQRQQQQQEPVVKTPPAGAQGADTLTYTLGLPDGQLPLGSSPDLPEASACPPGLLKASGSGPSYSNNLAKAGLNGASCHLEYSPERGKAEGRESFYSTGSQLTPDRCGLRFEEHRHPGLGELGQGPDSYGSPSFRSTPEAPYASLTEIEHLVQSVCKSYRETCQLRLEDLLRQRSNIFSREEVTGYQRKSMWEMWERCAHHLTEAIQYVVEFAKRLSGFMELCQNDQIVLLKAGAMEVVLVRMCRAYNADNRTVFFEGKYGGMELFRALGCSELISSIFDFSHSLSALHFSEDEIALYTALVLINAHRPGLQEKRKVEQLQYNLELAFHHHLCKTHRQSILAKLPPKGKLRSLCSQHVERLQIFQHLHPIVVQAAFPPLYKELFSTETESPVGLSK

The assay concerns the target human RAR-related Orphan Receptor gamma (RORg), RORC (gene 6097) (UniProt P51449). As to the kind of experiment: ATG_RORg_TRANS: Attagene TRANS-FACTORIAL HepG2 Assay for human RAR-related Orphan Receptor gamma (RORg) (AID 2283011).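 For AC50: potency for induction of reporter transcripts above DMSO so activators.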 As for the experimental part:
ATG_TRANS is a cell-based, multiplexed-readout assay that uses HepG2, a human liver cell line, with measurements taken at 24 hours after chemical dosing in a 24-well plate.ATG_RORg_TRANS is one of 30 assay component(s) measured or calculated from the ATG_TRANS assay. It is designed to make measurements of mRNA induction, a form of inducible reporter, as detected with fluorescence intensity signals by Reverse transcription polymerase chain reaction (RT-PCR) and Capillary electrophoresis technology.Data from the assay component ATG_RORg_TRANS was analyzed into 1 assay endpoint. This assay endpoint, ATG_RORg_TRANS, was analyzed in the positive analysis fitting direction relative to DMSO as the negative control and baseline of activity. Using a type of inducible reporter, measures of mRNA for gain-of-signal activity can be used to understand the reporter gene at the transcription factor-level as they relate to the gene RORC. Furthermore, this assay endpoint can be referred to as a primary readout, because this assay has produced multiple assay endpoints where this one serves a reporter gene function. To generalize the intended target to other relatable targets, this assay endpoint is annotated to the nuclear receptor intended target family, where the subfamily is orphan.
Human liver HepG2 cells are transiently transfected with multiple reporter transcription units (MRTUs) in 6-well plates using FuGene 6 reagent (Roche; 3 ml FuGene/1 mg DNA). The MRTU constructs are regulated by a cis-regulating element (promoter). […] A major difference between the CIS and TRANS system is that in CIS activities of endogenous TFs are measured, whereas the TRANS assay evaluates changes in activities of exogenous, chimeric NR-Gal4 proteins. […] At the end of 24 hour incubation, total RNA was isolated using TriZol reagent (Invitrogen). The isolated RNA is then reverse-transcribed using oligo(dT) primer and Mo-MLV reverse transcriptase (Invitrogen) with DNAse I (Ambion) treatment for 30 min. The one-tenth of the produced cDNA was amplified by PCR using Taq DNA polymerase (Invitrogen) and two reporter sequence-specific primers. The PCR products were fluorescently labeled by primer extension with 6-arboxyfluorescein (6-FAM) 5'-labeled reporter sequence-specific primer (2 min at 95 C, 20 s at 68 C and 10 min at 72 C) and these products were digested with 5U of HpaI (New England Biolabs) for 2h at 37 C. The fragments were purified using Qiaquick PCR columns (Qiagen), analyzed on an ABI 3130xL genetic analyzer (Applied Biosystems) with peak positions identified by using a set of X-rhodamine (ROX)-labeled MapMarker1000 molecular weight standards (BioVentures). The raw capillary electrophoresis data was processed using Attagraph software (Attagene).
For `CCOC(=O)c1ccc(N)cc1`, the result was inactive.

Take `ON=C1CCCCC1`: the result was inactive.

For the molecule `CCOC(=O)CC(C)O` (stereo not given), the molecule was classed as inactive. One may read the AC50 as the midpoint of the concentration-response curve, whichever way the signal moves. For `C=Cc1ccncc1`, the AC50 is 60.2 µM (active).

Regarding `CCO/C=C1\N=C(c2ccccc2)OC1=O`, the outcome was inactive. In the case of `C1CCCCC1`, the outcome was inactive. The same measure, in the same setting: the same measure for `CC1C2CC(CC2C2CCCC(O)C2)C1(C)C` (stereo not given): “inactive”; for `CC1=NN(c2ccc(S(=O)(=O)O)cc2)C(=O)C1`: “inactive”; for `O=C1OC2(c3ccccc31)c1ccc(O)c(Br)c1Oc1c2ccc(O)c1Br`: “inactive”. Consider `CCCC(=O)c1ccccc1`, for which the outcome was inactive.

With `CC(C)=CCCC(C)CC(=O)O` (stereo not given), the outcome was inactive. For `O=C(O)c1cccnc1C(=O)O`, the molecule was classed as inactive.

In the case of `C=C(C)[C@@H]1CC=C(C)C(=O)C1`, the molecule was classed as inactive. Take `CC(=O)c1ccccn1`: the result was inactive. As to `O=c1c(O)c(-c2ccc(O)cc2)oc2cc(O)cc(O)c12`, the molecule was classed as inactive. The same measure, in the same setting: the same measure for `C=C(C)C(=O)OCCOCCOCCOCCOC(=O)C(=C)C`: “inactive”; for `CCN(CC)C(=O)N(CC)CC`: “inactive”.

Regarding `CCCCC(CC)COC(C)=O` (stereo not given), the result was inactive. In the case of `C=C1C[C@]23C[C@@]1(O)CC[C@H]2[C@@]12C=C[C@H](O)[C@@](C)(C(=O)O1)[C@H]2[C@@H]3C(=O)O`, the molecule was called inactive. On to `C/C=C(\C)C(=O)OCCc1ccccc1`, for which the molecule was called inactive. For the molecule `Nc1ccc2c(O)cc(S(=O)(=O)O)cc2c1`, the outcome was inactive. `O=C1NC2NC(=O)NC2N1` (stereo not given): the molecule was called inactive. As to `O=P(O)(O)O`, the call was inactive. In the case of `COc1ccc(N=Nc2cc(C)c(N=Nc3ccc(S(=O)(=O)O)cc3)cc2OC)cc1`, the result was inactive.

Consider `CN1C(=O)c2ccccc2C1=O`, for which the result was inactive. Still for that read-out and setting: the same measure for `NCc1ccco1`: “inactive”; for `Cc1[nH]c(=O)c(C#N)cc1-c1ccncc1`: “inactive”; for `CCCCCCC(CO)CCCC` (stereo not given): “inactive”. As to `CCOC(=O)C1OC1c1ccccc1` (stereo not given), the result was inactive. Take `O=CN1CCOCC1`: the outcome was inactive. Still for that read-out and setting: the same measure for `O=C(O)CCCCCCCCCCCC(=O)O`: “inactive”; for `CS(=O)(=O)OCCCCOS(C)(=O)=O`: “inactive”.

Take `C=CC(=O)OCCC#N`: the outcome was inactive.

For the molecule `CC(Oc1cc(Cl)ccc1Cl)C(=O)O` (stereo not given), the result was inactive. Consider `OC[C@H]1O[C@@H]2O[C@H]3[C@H](O)[C@@H](O)[C@@H](O[C@H]4[C@H](O)[C@@H](O)[C@@H](O[C@H]5[C@H](O)[C@@H](O)[C@@H](O[C@H]6[C@H](O)[C@@H](O)[C@@H](O[C@H]7[C@H](O)[C@@H](O)[C@@H](O[C@H]8[C@H](O)[C@@H](O)[C@@H](O[C@H]9[C@H](O)[C@@H](O)[C@@H](O[C@H]1[C@H](O)[C@H]2O)O[C@@H]9CO)O[C@@H]8CO)O[C@@H]7CO)O[C@@H]6CO)O[C@@H]5CO)O[C@@H]4CO)O[C@@H]3CO`, for which the molecule was classed as inactive. Regarding `O=C(CC(=O)c1ccccc1)c1ccccc1`, the molecule was classed as inactive. Turning to `[O-]n1ccccc1=S.[O-]n1ccccc1=S.[Zn+2]`, the outcome was inactive. With `CCC(C)c1cc([N+](=O)[O-])cc([N+](=O)[O-])c1OC(=O)OC(C)C` (stereo not given), the result was inactive. Consider `C=C(C#N)C(=O)OCC`, for which the call was inactive. Turning to `CC1=CC[C@@]23C[C@@H]1C(C)(C)[C@@H]2CC[C@H]3C`, the call was inactive.
